# In PubChem BioAssay (NCATS):
# Records with an inconclusive call do not appear. Where a call stands in place of a potency, no number is given. The source made the active and inactive calls. Unless noted, calls follow the shape of the dose curve; as a rule, active = well fitted curve in the direction sought with a large enough effect; inconclusive = small, poorly fitted or top-dose-only effect, or another doubt; inactive = no such curve, though single readings can be large; an effect the other way counts as inactive or inconclusive.
# Assays:
# [1] = Cell Viability - LYMP2-001 (AID 921); also: series mostly up to about 92 µM; nearly all actives have a fitted effect of over 70% in size
# Summary of the method: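 Human lymphoblastoid cells (Coriell), 2500 per well, were preincubated 5 hr at 37 C, then exposed to compounds in complete medium for 24 hr at 37 C. Cellular ATP was read by CellTiter-Glo luminescence; AC50 from Hill fits of concentration-response data.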
# [2] = MultiTox-Fluor Cytotoxicity Assay - LYMP1-001 - Dead Cells (AID 946); also: potency is read from the fitted curve at half-maximal effect
# Summary of the method: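 LYMP1-001 lymphoblastoid cells (2500/well) treated 16 h at 37 C. Dead-cell protease cleavage of bis-AAF-R110 read at Ex/Em 485/520. Normalized to DMSO and 15 uM tetraoctylammonium bromide; AC50 from Hill fits.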
# [3] = MultiTox-Fluor Cytotoxicity Assay - LYMP1-001 - Live Cells (AID 947)
# [4] = Cell Viability - LYMP1-002 - Assay at 16 hr (AID 948)
# Summary of the method: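 Human lymphoblastoid cells (LYMP1-002), 2500/well, were preincubated 5 hr at 37 C, then exposed to compounds for 16 hr at 37 C in complete medium. Cellular ATP was read by CellTiter-Glo luminescence after 30 min at room temperature; AC50 from Hill fits.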
# [5] = MultiTox-Fluor Cytotoxicity Assay - LYMP1-002 - Live Cells (AID 955)
# Summary of the method: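 Read-out is live-cell protease activity (cell-permeant GF-AFC substrate, fluorescence Ex/Em=405/510), where a decrease indicates acute toxicity. Human lymphoblastoid cells were treated 16 hours at 37 C in a concentration series, and AC50 values came from standard Hill modelling.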
# [6] = MultiTox-Fluor Cytotoxicity Assay - LYMP1-002 - Dead Cells (AID 960); also: nearly all actives have a fitted effect of over 60% in size
# Summary of the method: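 LYMP1-002 cells 2500/well; 5 hr 37 C pre-incubation; compound 16 hr 37 C; MultiTox-Fluor reagent 60 min RT; dead-cell fluor Ex/Em 485/520. Norm. to DMSO (0%) vs 15 uM tetraoctylammonium bromide (100%); Hill AC50.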
# [7] = MultiTox-Fluor Cytotoxicity Assay - LYMP1-003 - Dead Cells (AID 961); also: nearly all actives have a fitted effect of over 70% in size
# Summary of the method: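 LYMP1-003 human lymphoblastoid cells (2500/well) exposed to compound 16 h at 37 C in complete medium; dead-cell protease read with bis-AAF-R110 fluorescence (Ex/Em 485/520) after 60 min at room temperature. Normalized to DMSO and 15 uM tetraoctylammonium bromide; AC50 from Hill fit.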
# [8] = MultiTox-Fluor Cytotoxicity Assay - LYMP1-003 - Live Cells (AID 962);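 also: cytotoxic hits lower the live-cell protease signal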
# Summary of the method: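 qHTS, 1536-well; 2500 cells/well LYMP1-003; 5 hr 37 C settle; cpd 16 hr 37 C; MultiTox-Fluor reagent 60 min RT; live-cell protease fluor. 405/510; Hill-fit AC50; tetraoctylammonium bromide pos. ctrl.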
# [9] = Cell Viability - LYMP1-003 - Assay at 24 hr (AID 963)
# Summary of the method: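 Cells seeded at 2500/well, 5 hr at 37 C; compounds added; 24 hr at 37 C; CellTiter-Glo added, 30 min room temperature; luminescence read. Decrease in ATP taken as cytotoxicity, AC50 from Hill modelling.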
# [10] = Cell Viability - LYMP1-003 - Assay at 40 hr (AID 964); also: series mostly up to about 92 µM; nearly all actives have a fitted effect of over 60% in size
# Summary of the method: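 Cells were seeded at 2500 per well and incubated 5 hr at 37 C. Compounds were added across a concentration series and left 40 hr at 37 C. CellTiter-Glo was added for 30 min at room temperature before luminescence reading.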
# [11] = molecular target: Muscarinic acetylcholine receptor M1 (Rattus norvegicus) (UniProt P08482); assay: qHTS Assay for Antagonists of Acetylcholine Muscarinic M1 Receptor: Measurement of IP-One Response (AID 944); also: nearly all actives have a fitted effect of over 75% in size; also: potency is read from the fitted curve at half-maximal effect
# Chain of Muscarinic acetylcholine receptor M1 (Rattus norvegicus) (P08482 whole entry, looked up): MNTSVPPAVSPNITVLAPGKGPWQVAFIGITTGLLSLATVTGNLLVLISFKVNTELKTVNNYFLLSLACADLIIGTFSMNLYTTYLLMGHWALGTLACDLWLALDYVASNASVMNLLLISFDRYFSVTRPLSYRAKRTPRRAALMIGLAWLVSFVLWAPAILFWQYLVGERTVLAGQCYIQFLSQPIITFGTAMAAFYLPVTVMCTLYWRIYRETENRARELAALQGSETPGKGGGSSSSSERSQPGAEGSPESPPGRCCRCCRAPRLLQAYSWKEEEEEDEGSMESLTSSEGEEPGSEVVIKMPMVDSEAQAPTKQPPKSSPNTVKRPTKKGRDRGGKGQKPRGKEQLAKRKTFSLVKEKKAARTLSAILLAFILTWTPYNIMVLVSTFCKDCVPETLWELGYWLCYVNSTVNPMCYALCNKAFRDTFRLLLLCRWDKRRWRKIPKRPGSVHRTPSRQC
# Summary of the method: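 M1-CHO (rat), 2000 cells/well, overnight recovery; cpd 10 min; carbachol EC80 (200 nM), 30 min, HEPES buffer + 50 mM LiCl pH 7.4; IP-One HTRF, Ex 337, Em 620/665 nm.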
# [12] = molecular target: Pyruvate kinase (Leishmania mexicana) (UniProt Q27686); assay: qHTS Validation Assay for Inhibitors of Leishmania Mexicana Pyruvate Kinase (AID 945)
# Chain of Pyruvate kinase (Leishmania mexicana) (Q27686 2-499 E452W): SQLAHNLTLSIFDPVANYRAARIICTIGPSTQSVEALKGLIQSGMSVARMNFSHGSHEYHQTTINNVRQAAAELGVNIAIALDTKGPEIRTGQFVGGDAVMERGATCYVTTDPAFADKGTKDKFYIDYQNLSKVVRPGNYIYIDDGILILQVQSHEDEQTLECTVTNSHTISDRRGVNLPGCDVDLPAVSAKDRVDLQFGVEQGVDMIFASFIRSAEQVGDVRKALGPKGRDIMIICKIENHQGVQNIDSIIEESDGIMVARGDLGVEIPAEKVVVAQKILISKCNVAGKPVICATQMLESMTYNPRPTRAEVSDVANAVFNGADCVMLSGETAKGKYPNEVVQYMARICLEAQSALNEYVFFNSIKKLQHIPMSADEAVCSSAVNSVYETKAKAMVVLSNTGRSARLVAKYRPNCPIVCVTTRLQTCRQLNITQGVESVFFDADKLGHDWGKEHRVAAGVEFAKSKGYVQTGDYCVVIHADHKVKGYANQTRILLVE
# Summary of the method: (§1)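 Read-out: luminescence from PKLight stop/detection reagent, data normalized to DMSO. Reaction: 0.2 nM E451W LmPYK, 0.5 mM PEP, 0.1 mM ADP, pH 7.2, 1 h room temperature.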
# [13] = molecular target: Pyruvate kinase PKM (Homo sapiens) (UniProt P14618); assay: qHTS Assay for Activators of Human Muscle Pyruvate Kinase (AID 954; active = well fitted curve in the direction sought with a large enough effect, not every such curve was filed as active)
# Chain of Pyruvate kinase PKM (Homo sapiens) (P14618 whole entry, looked up): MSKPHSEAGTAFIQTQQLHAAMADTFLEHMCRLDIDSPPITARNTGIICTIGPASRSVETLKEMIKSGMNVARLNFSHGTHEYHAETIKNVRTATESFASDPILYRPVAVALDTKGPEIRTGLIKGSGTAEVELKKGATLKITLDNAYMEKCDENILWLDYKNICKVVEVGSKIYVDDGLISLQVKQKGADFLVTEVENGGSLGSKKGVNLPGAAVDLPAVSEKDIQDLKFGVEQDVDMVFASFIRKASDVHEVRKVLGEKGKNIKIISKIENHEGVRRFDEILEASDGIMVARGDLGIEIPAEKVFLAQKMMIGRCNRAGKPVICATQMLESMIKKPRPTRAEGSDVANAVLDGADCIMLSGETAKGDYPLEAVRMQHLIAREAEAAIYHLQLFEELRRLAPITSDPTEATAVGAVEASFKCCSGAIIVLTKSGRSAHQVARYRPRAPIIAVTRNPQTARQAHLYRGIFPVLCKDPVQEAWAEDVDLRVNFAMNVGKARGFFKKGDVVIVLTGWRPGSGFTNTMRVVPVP
# Summary of the method: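 Purified human PKM2 (0.1 nM) with 0.5 mM PEP (Km) and 0.1 mM ADP in 50 mM imidazole pH 7.2, KCl, MgCl2, 1 h at room temperature; ATP formed read by coupled luciferase luminescence. Normalized to no-enzyme/110 uM thiadiazolimine inhibition; 0.3 nM enzyme column for activation.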
# [14] = molecular target: Alpha-galactosidase (Coffea arabica) (UniProt Q42656); assay: Counterscreen for Glucocerebrosidase Inhibitors: qHTS Assay for Coffee Bean alpha-Galactosidase at pH 4.5 (AID 957); also: series mostly up to about 77 µM
# Chain of Alpha-galactosidase (Coffea arabica) (Q42656 whole entry, looked up): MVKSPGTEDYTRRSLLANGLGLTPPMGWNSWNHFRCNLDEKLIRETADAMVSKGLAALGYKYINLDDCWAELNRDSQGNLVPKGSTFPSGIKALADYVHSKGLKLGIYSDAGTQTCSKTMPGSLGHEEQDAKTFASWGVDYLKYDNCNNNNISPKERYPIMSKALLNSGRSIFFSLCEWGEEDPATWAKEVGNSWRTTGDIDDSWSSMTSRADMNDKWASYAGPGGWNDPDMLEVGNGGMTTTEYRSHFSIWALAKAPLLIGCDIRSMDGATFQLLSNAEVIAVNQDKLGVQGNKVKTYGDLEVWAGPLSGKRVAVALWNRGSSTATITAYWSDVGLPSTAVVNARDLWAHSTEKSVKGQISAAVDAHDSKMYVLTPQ
# Summary of the method: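 Coffee bean alpha-galactosidase 2 nM, substrate 4-MU-alpha-Gal 80 uM, pH 4.5 citrate/Tween-20, 20 min RT. Cpd titration 0.7 nM–77 uM. Stop pH 10, fluorescence 365/440 nm; Hill-equation AC50.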
# [15] = qHTS Assay for Identification of Small Molecule Antagonists for Thrombopoietin (TPO) Signaling Pathway (AID 918); conditions: TPO-dependent cell signaling reporter, antagonist mode; also: potency is read from the fitted curve at half-maximal effect; nearly all actives have a fitted effect of over 60% in size
# Summary of the method: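 Ba/F3 (murine, hTPO-R, GPIIb-luc reporter); overnight IL-3 withdrawal; cpd + TPO 26 pM final (EC50); 24 h 37 C/5% CO2; Steadylite luminescence after 10 min RT.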
# [16] = molecular target: Pyruvate kinase (Leishmania mexicana) (UniProt Q27686); assay: qHTS Validation Assay for Activators of Leishmania Mexicana Pyruvate Kinase (AID 959); conditions: purified L. mexicana pyruvate kinase, enzyme activity
# Summary of the method: as §1
# [17] = Confirmation and Secondary Assay for Modulators of Hemoglobin Beta Chain Splicing at IVS2 705 locus (AID 930);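 also: HeLa cells stably expressing the EGFP-705 splicing reporter; GFP fluorescence per well restored by corrected splicing of the IVS2-705 intron in EGFP; series mostly up to about 46 µM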
# Summary of the method: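 Secondary splice-site specificity test uses HeLa expressing CMV-driven EGFP interrupted by IVS2-705; cells were treated 2 days at 37C with 500 nM antisense PNA as positive control.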
# [18] = molecular target: Muscarinic acetylcholine receptor M1 (Rattus norvegicus) (UniProt P08482); assay: qHTS Assay for Antagonists of Acetylcholine Muscarinic M1 Receptor: Kinetic Measurement of Intracellular Calcium Response (AID 943);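 also: Fluo-4 calcium signal as peak divided by basal fluorescence over 4 min; series mostly up to about 35 µM; nearly all actives have a fitted effect of over 75% in size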
# Summary of the method: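 Rat M1-CHO cells, 2000/well, overnight → Fluo-4 no-wash dye with probenecid, 1 h 37C → compound 10 min, room temp → basal read 6 s → carbachol EC80 (100 nM) → 4 min kinetic read; peak/basal.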
smiles,measurement,setting,value
c1ccc2c(c1)Nc1ccccc1S2,Potency,[1],inactive
same,Potency,[2],inactive
same,outcome,[3],inactive
same,outcome,[4],inactive
same,Potency,[5],inactive
same,Potency,[6],inactive
same,Potency,[7],inactive
same,Potency,[8],inactive
same,outcome,[9],inactive
same,Potency,[10],inactive
CNCC(O)c1ccc(O)cc1 (stereo not drawn),Potency,[1],inactive
same,Potency,[11],inactive
same,outcome,[12],inactive
same,Potency,[2],inactive
same,outcome,[3],inactive
same,outcome,[4],inactive
same,outcome,[13],inactive
same,Potency,[5],inactive
same,outcome,[14],inactive
same,Potency,[7],inactive
same,Potency,[8],inactive
same,outcome,[9],inactive
same,Potency,[10],inactive
CN1C[C@H](CNC(=O)OCc2ccccc2)C[C@@H]2c3cccc4c3c(cn4C)C[C@H]21,Potency,[15],10 µM (active)
same,Potency,[11],15.8 µM (active)
same,outcome,[12],inactive
same,outcome,[13],inactive
same,outcome,[14],inactive
same,Potency,[16],12.6 µM (active)
CN(Cc1cnc2nc(N)nc(N)c2n1)c1ccc(C(=O)N[C@@H](CCC(=O)O)C(=O)O)cc1,outcome,[14],inactive
Cc1ccc(-c2nc3ccc(C)cn3c2CC(=O)N(C)C)cc1,outcome,[17],inactive
O=C(CCCN1CCC(O)(c2ccc(Cl)cc2)CC1)c1ccc(F)cc1,outcome,[14],inactive
CC[N+]1(C)CCCC(OC(=O)C(O)(c2ccccc2)c2ccccc2)C1 (stereo not drawn),outcome,[17],inactive
C[C@]12C/C(=C/O)C(=O)C[C@@H]1CC[C@@H]1[C@@H]2CC[C@@]2(C)[C@H]1CC[C@]2(C)O,Potency,[2],50.1 µM (active)
same,outcome,[4],inactive
same,Potency,[8],inactive
same,outcome,[9],inactive
CC1=NS(=O)(=O)c2cc(Cl)ccc2N1,outcome,[14],inactive
Cc1oncc1C(=O)Nc1ccc(C(F)(F)F)cc1,outcome,[14],inactive
CC(=O)Nc1cc([As](=O)(O)O)ccc1O,outcome,[17],inactive
O=c1c(O)c(-c2ccc(O)c(O)c2)oc2cc(O)cc(O)c12,Potency,[18],inactive
same,outcome,[14],inactive
CC(C)(C)NCC(O)c1cc(Cl)c(N)c(Cl)c1 (stereo not drawn),outcome,[17],inactive
